Several values for one entry are separate records, joined by “and”; a condition that tells them apart may be missing. Equal entries are not always repeated. Results filed as inconclusive are left out. Activity calls are given as the source filed them. The call rests on the fitted dose curve; in most records, active means well fitted inhibition curve with a large enough effect; inconclusive means small, poorly fitted or top-dose-only effect; inactive means no such curve, though single readings can be large or run the other way.
Assay: Primary qHTS for inhibitors of nuclear receptor binding SET domain protein 2 (NSD2) in an RCH-ACV wild type WT cells (2C) (AID 1645877); further: nearly all actives have a fitted effect of over 70% in size
Conditions: RCH-ACV (leukaemia line) NSD2 WT (2C) viability, CellTiter-Glo, 72 h; series mostly up to 44.9 µM
On the % scale 0 is the no-effect control and ±100 the full control effect; potency means the concentration at half of the fitted maximal effect.

| SMILES | activity change, negative = cell killing | Potency |
| --- | --- | --- |
| CC(CCC1(O)OC2CC3C4CCC5CC(O[C@@H]6O[C@H](CO)[C@@H](O)[C@H](O)[C@H]6O[C@@H]6O[C@@H](C)[C@H](O)[C@@H](O)[C@H]6O)C(O)CC5(C)C4CCC3(C)C2C1C)CO[C@@H]1O[C@H](CO)[C@@H](O)[C@H](O)[C@H]1O (some centres not stated) | -13.5% [at 9.23 µM] (inactive) |  |
| C=C1C(=O)OC2C1CCC(=C)C1CC(OC(C)=O)C(=C)C12 (configuration not stated) |  | 3.25 µM (active) |
| OC[C@H]1O[C@@H](OC[C@H]2O[C@@H](OC/C=C/c3ccccc3)[C@H](O)[C@@H](O)[C@@H]2O)[C@@H](O)[C@@H]1O |  | inactive |
| CC(C)=CCC(O)/C(C)=C/CO[C@@H]1O[C@H](CO)[C@@H](O)[C@H](O)[C@H]1O (some centres not stated) |  | inactive |
| C=C[C@H]1[C@H](O[C@@H]2O[C@H](CO)[C@@H](O)[C@H](O)[C@H]2O)OC=C(C(=O)OC)[C@H]1C/C=C(/C=O)[C@@H]1C(C(=O)OC)=CO[C@@H](O[C@@H]2O[C@H](CO)[C@@H](O)[C@H](O)[C@H]2O)[C@@H]1C=C |  | inactive |
| CC1CCC2(CO)C(C(=O)O)=CCCC2C1(C)CCc1ccoc1 (configuration not stated) |  | inactive |
| Cc1cc(O)c(-c2ccc([C@@H](C)CN(C)C)cc2)c2c1[nH]c(=O)c1sccc12 |  | 0.0742 µM (active) |
| Cc1cc(=O)oc2c(C=O)c(O)ccc12 |  | 16.3 µM (active) |
| CC/C=C\CCO[C@@H]1O[C@H](CO)[C@@H](O)[C@H](O)[C@H]1O |  | inactive |
| O=C(/C=C/c1ccccc1)OC[C@]12O[C@H]1[C@@H](O)[C@@H]1C=CO[C@@H](O[C@@H]3O[C@H](CO)[C@@H](O)[C@H](O)[C@H]3O)[C@@H]12 |  | inactive |
| Cc1ccc([N+](=O)[O-])cc1S(=O)(=O)N(C)/N=C/c1cnc2ccc(Br)cn12 |  | 20.6 nM (active) and 74.2 nM (active) |
| C[C@@H]1O[C@@H](O[C@H]2[C@H](O)[C@@H](O)[C@H](O[C@H]3[C@H](O[C@H]4CC[C@@]5(C)C(=CC[C@@H]6C5CC[C@]5(C)[C@@H]7[C@H](C[C@@H]65)O[C@]5(CC[C@@](C)(CO[C@@H]6O[C@H](CO)[C@@H](O)[C@H](O)[C@H]6O)O5)[C@H]7C)C4)O[C@H](CO)[C@@H](O)[C@@H]3O)O[C@@H]2CO)[C@H](O)[C@H](O)[C@H]1O (some centres not stated) |  | 2.18 µM (active) |
| CC(C)=C/C=C\[C@H](C)[C@H]1CC[C@]2(C)C[C@@H]3C(C)=CC(=O)C3/C(CO)=C\C[C@@H]12 (some centres not stated) |  | 11.3 µM (active) |
| O=C(c1cc2c(cc1F)OC(c1ccc(F)cc1)(c1ccc(Cl)cc1Cl)O2)N1CCOCC1 (configuration not stated) |  | 20.5 µM (active) |
| CC(C)=CCC[C@](C)(O[C@@H]1O[C@H](CO[C@@H]2O[C@H](CO)[C@@H](O)[C@H](O)[C@H]2O)[C@@H](O)[C@H](O)[C@H]1O)C1CC[C@]2(C)[C@@H]1[C@H](O)CC1[C@@]3(C)CC[C@H](O[C@@H]4O[C@H](CO)[C@@H](O)[C@H](O)[C@H]4O[C@@H]4O[C@H](CO)[C@@H](O)[C@H](O)[C@H]4O)C(C)(C)[C@@H]3CC[C@]12C (some centres not stated) | -25.5% [at 9.23 µM] (inactive) |  |
| CC(=O)O[C@]1(C(C)=O)CC[C@H]2[C@@H]3C[C@H](C)C4=CC(=O)C=C[C@]4(C)[C@@]3(F)[C@@H](O)C[C@@]21C |  | 0.0129 µM (active) |

| SMILES | activity change, negative = cell killing | Potency |
| --- | --- | --- |
| C=C1C(=O)OC2/C=C(\CO)CC/C=C(\C=O)CC(OC(=O)CC(C)C)C12 (configuration not stated) |  | 2.26 µM (active) |
| COC(=O)C1=CO[C@@H](O[C@@H]2O[C@H](CO[C@@H]3O[C@H](COC(=O)/C=C/c4cc(OC)c(O)c(OC)c4)[C@@H](O)[C@H](O)[C@H]3O)[C@@H](O)[C@H](O)[C@H]2O)[C@@H]2C(CO)=CC[C@H]12 |  | inactive |
| CC/C=C/CC1=C(CCCCC(CCC(=O)O)OC(C)=O)CCC1=O (configuration not stated) |  | 12.7 µM (active) |
| CC(C)=CCC[C@](C)(O)[C@H]1CC[C@]2(C)[C@@H]1[C@H](O)CC1[C@@]3(C)CC[C@H](O)C(C)(C)[C@@H]3[C@@H](O[C@@H]3O[C@H](CO)[C@@H](O)[C@H](O)[C@H]3O[C@@H]3O[C@H](CO)[C@@H](O)[C@H](O)[C@H]3O)C[C@]12C (some centres not stated) |  | inactive |
| C=C[C@H]1[C@H](O[C@@H]2O[C@H](CO)[C@@H](O)[C@H](O)[C@H]2O)OC=C(C(=O)OC)[C@H]1CCOC(=O)c1cc(O)c(O)c(O)c1 |  | inactive |
| CO[C@H]1/C=C\O[C@@]2(C)Oc3c(C)c(O)c4c(O)c(c5c(nc6cc(C)ccn65)c4c3C2=O)NC(=O)/C(C)=C\C=C/[C@H](C)[C@H](O)[C@@H](C)[C@@H](O)[C@@H](C)[C@H](OC(C)=O)[C@@H]1C |  | 10.3 µM (active) |
| CC1=C(CCC(C)O[C@@H]2O[C@H](CO)[C@@H](O)[C@H](O)[C@H]2O)C(C)(C)CCC1=O (some centres not stated) |  | inactive |
| O=C(N/N=C/c1ccc(O)c(O)c1)c1cc2ccccc2cc1O |  | 5.41 µM (active) |
| CCC(C)C(=O)OC1CC(O)C23C4OCC5(C(O)CC2C1(C)C(O)O4)C3C(=O)C(O)C1(C)C(O)(c2ccoc2)CC2OC251 (configuration not stated) |  | 0.0765 µM (active) |
| CC1(C)CC[C@]2(C(=O)O[C@@H]3O[C@H](CO)[C@@H](O)[C@H](O)[C@H]3O)CC[C@]3(C)C(=CCC4[C@@]5(C)C[C@@H](O)[C@H](O)[C@@](C)(CO)C5CC[C@]43C)C2[C@@H]1O (some centres not stated) |  | inactive |
| C[C@H](NC(=O)CCc1nc2ccccc2c(=O)[nH]1)c1ccccc1 |  | inactive |
| CCCCc1nc2cc(/C=C/C(=O)NO)ccc2n1CCN(CC)CC |  | 230 nM (active) and 525 nM (active) |
| Cc1nc([C@](C)(O)CO)sc1-c1cnc(N)c(O[C@H](C)c2cc(F)ccc2-n2nccn2)c1 |  | 13.2 µM (active) |
| C=C1C(=O)O[C@@H]2/C=C(\C)C(=O)/C=C/[C@](C)(O)C[C@@H](OC(=O)C(C)C)[C@@H]12 |  | 0.284 µM (active) |
| CC(O)(CC(=O)O)CC(=O)OCc1ccc(O[C@@H]2O[C@H](CO)[C@@H](O)[C@H](O)[C@H]2O)cc1 (some centres not stated) |  | inactive |
| CC1(C)[C@@H](O)CC[C@]2(C)[C@H]3CC=C4[C@@H]5C[C@](C)(C(=O)O)CC[C@]5(C)CC[C@@]4(C)[C@]3(C)CC[C@@H]12 |  | inactive |

— PubChem BioAssay (NCATS)
